Experimental findings from ChEMBL document CHEMBL3433997, “St. Jude Leishmania screening dataset” (2016) are described below.

Holding throughout (format): functional
Test [1] has as its target Solute carrier family 2, facilitated glucose transporter member 1 (Homo sapiens) (UniProt P11166). The test is described as follows: ST_JUDE_LEISH: Cytotoxicity at 2uM final concentration against transgenic Leishmania Mexicana promastigotes LmGLUT1 that are glucose transport deficient and complemented with the human glucose transporter GLUT1. Activity is measured by DNA content using SYBR green in vitro.

Test [2] deals with Hexose transporter 1 (Plasmodium falciparum) (UniProt O97467). The test can be described thus: ST_JUDE_LEISH: Cytotoxicity at 2uM final concentration against transgenic Leishmania Mexicana promastigotes LmPfHT that are glucose transport deficient and complemented with the Plasmodium falciparum hexose transporter. Activity is measured by DNA content using SYBR green in vitro.
The target in test [3] is Glucose transporter (Leishmania mexicana) (UniProt O61059). The test is described as follows: ST_JUDE_LEISH: Cytotoxicity at 2uM final concentration against transgenic Leishmania Mexicana promastigotes LmGT2 that are glucose transport deficient and complemented with the L. Mexicana glucose transporter 2. Activity is measured by DNA content using SYBR green in vitro.

Solute carrier family 2, facilitated glucose transporter member 1 (Homo sapiens), sequence (P11166 whole entry): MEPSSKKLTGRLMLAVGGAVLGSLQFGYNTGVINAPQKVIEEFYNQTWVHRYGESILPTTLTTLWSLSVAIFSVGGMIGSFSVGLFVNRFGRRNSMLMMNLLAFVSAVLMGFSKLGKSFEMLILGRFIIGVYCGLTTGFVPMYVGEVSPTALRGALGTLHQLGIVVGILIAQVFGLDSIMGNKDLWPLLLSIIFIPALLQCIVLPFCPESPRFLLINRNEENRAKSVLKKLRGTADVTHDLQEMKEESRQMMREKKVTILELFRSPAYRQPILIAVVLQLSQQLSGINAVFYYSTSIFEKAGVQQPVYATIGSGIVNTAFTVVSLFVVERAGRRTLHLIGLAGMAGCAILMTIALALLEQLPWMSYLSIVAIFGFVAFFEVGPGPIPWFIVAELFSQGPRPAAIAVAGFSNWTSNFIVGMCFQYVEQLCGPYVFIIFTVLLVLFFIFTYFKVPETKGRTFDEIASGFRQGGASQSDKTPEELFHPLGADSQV

What is called inhibition is the relative decrease from the control value, in per cent. Take `Cn1cncc1C(=O)NC1CCN(c2ccnc(Nc3ccc(F)cc3)n2)C1` (centres undefined): the results for the inhibition in test [1], in test [2] and in test [3] were 0.07%, -0.1% and 0.61%, respectively.
On to `Cc1ccc(N2C(=O)C3C(C2=O)C2(c4ccccc4)C(=O)C3(c3ccccc3)C(c3ccccc3)=C2c2ccccc2)c(C)c1` (centres undefined), for which the inhibition worked out at 6.28% in test [1], 4.9% in test [2] and 3.25% in test [3].
In the case of `O=C(Nc1ccc(-c2cccc(-c3nc4cc(F)ccc4[nH]3)c2)cc1)Nc1ccc(F)c(F)c1F`, the inhibition came to 5.34% in test [1], 7.02% in test [2] and 6.78% in test [3].
With `Cc1cccc2c1NC(=O)/C2=N/NC(=S)N(C)C`, the inhibition in test [1] came to 1.53%; in test [2], 4.53%; in test [3], 2.09%.
For `Clc1ccc(OC2CCC(Cn3ccnc3)(c3ccc(Cl)cc3Cl)CC2)c(Cl)c1` (centres undefined), in that order: 6.14%, 3.28% and -0.14%.
Consider `COc1ccc(C2CC(c3cccs3)=NN2C(=O)COc2cccc(C(C)=O)c2)cc1OC` (centres undefined), for which the inhibition in test [1] is 0.04%; in test [2], -0.46%; in test [3] it was -2.22%.
As for `COc1ccc(CN2CCN(C(=O)c3cccs3)CC2)c(O)c1`, the inhibition in test [1] is 10.5%; in test [2], 11.1%; in test [3] it was 8.97%.
Consider `Cn1nc(-c2ccc(NC(=O)Nc3cc(C(F)(F)F)ccc3F)c(F)c2)c2cnc(NCCCN3CCOCC3)nc21`, for which the inhibition in test [1] is 6.47%; in test [2], 6.96%; in test [3], 7.47%.
For the compound `Cc1ncccc1-c1cccc2c(NC(=O)Nc3ccc4nccc(N5CCN(C)CC5)c4c3)cccc12`, the inhibition was determined as 4.96% in test [1], 3.58% in test [2] and 1.71% in test [3].
As to `O=C(NCCCN1CCN(c2cccc(Cl)c2)CC1)c1ccc(-c2nc3cc(Cl)c(Cl)cc3[nH]2)c(F)c1`, the inhibition in test [1] is 3.57%; in test [2], 1.4%; in test [3] it was 1.68%.
On to `Brc1cc(Br)c2c(c1)C(NCCCNc1nc3ncccc3[nH]1)CCN2` (centres undefined), for which the inhibition was determined as 68% in test [1], 78.5% in test [2] and 73.5% in test [3].
With `CCCCc1cc(NCC)nc(Nc2cccc(OC)c2)n1`, the inhibition worked out at 38.6% in test [1], 27% in test [2] and 19.1% in test [3].
With `N#Cc1cccc(-c2nc(NCc3cccc(C(F)(F)F)c3)nn2-c2cccc(C(F)(F)F)c2)c1`, the values for the inhibition in test [1], in test [2] and in test [3] were 1.68%, -0.35% and -0.56%, respectively.
For `CNCCNCc1ccc(-c2ccc(-c3nc4ccccc4[nH]3)s2)cc1`, in that order: 3.78%, 4.5% and 3.75%.
`c1ccc(Oc2ccc(Nc3ccnc(Nc4ccc5cn[nH]c5c4)n3)cc2)cc1`: the inhibition in test [1] stood at 3.91%; in test [2] it was 3.81%; in test [3], 1.54%.
As for `CCOC(=O)c1ccc(-c2c(C(F)(F)F)noc2-c2cc(CC)c(OC)cc2O)o1`, the inhibition turned out to be 3.34% in test [1], 2.22% in test [2] and 1.45% in test [3].
For `CN(C)CCCOc1cc(NC(=O)Nc2ccc(-c3ccncc3)c3ccccc23)ccc1I`, in that order: 6.91%, 6.1% and 7.69%.
For `COc1cc(CCON2C(N)=NC(N)=NC2(C)C)cc(OC)c1OC`, the inhibition in test [1] worked out at 2.34%; in test [2], 0.73%; in test [3], 1.04%.
For `Cc1noc(C)c1-c1ccc2c(Nc3ccccc3C(C)(C)C)c(C(=O)NCc3cccc4ccccc34)cnc2c1`, in that order: 2.41%, 2.01% and 0.05%.
As for `Cn1cc(CN2CCC(OC(c3ccccc3)c3ccc(Cl)cc3)CC2)cn1` (centres undefined), the inhibition is 4.78% in test [1], 1.66% in test [2] and -0.63% in test [3].
As to `COc1cc(Nc2ncc3c(C)nc(-c4cc5ccccc5[nH]4)n3n2)cc(OC)c1OC`, the inhibition in test [1] was determined as 4.94%; in test [2], 5.87%; in test [3] it was 2.06%.
`Cc1cc(C(=O)Nc2ccc3c(c2)CCN3C2CCN(Cc3cccc(F)c3F)C2)no1` (centres undefined): the inhibition in test [1] was -0.4%; in test [2], -0.88%; in test [3], 0.24%.
Turning to `COc1ccc(Nc2nc(N3CCCC3)c3ccccc3n2)cc1`, the inhibition in test [1] turned out to be 17.6%; in test [2] it was 19.6%; in test [3] it was 14.3%.
Consider `CC(C)CCN1CCCN(Cc2cccc(NC(=O)c3cc4ccccc4s3)c2)CC1`, for which the inhibition in test [1] is -0.92%; in test [2], 0.43%; in test [3], 2.29%.
In the case of `Cc1cc(C)c(C(=O)Nc2n[nH]c3nnc(-c4cccc(F)c4F)cc23)c(C)c1`, the inhibition is 0.09% in test [1], -0.09% in test [2] and 0.28% in test [3].
For `c1ccc2c(NCCCCCCCNc3ccnc4ccccc34)ccnc2c1`, the inhibition in test [1] came out at 13.5%; in test [2], 13.3%; in test [3], 12.9%.
Take `CCCNC(=O)C1Cc2cc(OC)c(OC)cc2C2(N1)C(=O)N(Cc1cccc(OC)c1)c1ccccc12` (centres undefined): the inhibition in test [1] was -1.15%; in test [2], 0.36%; in test [3] it was -0.47%.
For `CN1CCN(CCCN(Cc2csc(-c3ccc(CNCc4ccccc4)cc3)n2)C(=O)c2cc(F)cc(F)c2)CC1`, in that order: 4.63%, 2.02% and 1.42%.
As to `CCn1c(-c2nonc2N)nc2cnc(Oc3cccc(NC(=O)c4ccc(OCCN5CCCCC5)cc4)c3)cc21`, the inhibition was determined as 17.2% in test [1], 28.1% in test [2] and 13.7% in test [3].
For `COC(=O)C(=C(C)C)N1C(=O)[C@@H](NC(=O)OCc2ccccc2)[C@H]1SS[C@@H]1[C@H](NC(=O)OCc2ccccc2)C(=O)N1C(C(=O)OC)=C(C)C`, in that order: -2.06%, -0.42% and -1.05%.
As for `CCCCc1cc(Cc2cnc(N)nc2N)cc(OC)c1OC`, the inhibition came out at 3.17% in test [1], 2.41% in test [2] and 0.98% in test [3].
On to `O=C(Nc1cccc(-c2cccc(-c3nc4ccccc4[nH]3)c2)c1)c1cccnc1`, for which the inhibition in test [1] was 2.95%; in test [2], 2.73%; in test [3] it was 0.76%.
For the compound `CCc1n[nH]c(C(=O)NC2CCN(CC3(c4ccc(OC)cc4)CCCCC3)CC2)c1C`, the inhibition in test [1] came out at 3.43%; in test [2] it was 2.97%; in test [3] it was 1.81%.
